Experimental data reported in PubChem BioAssay (NCATS).
Results filed as inconclusive are left out. Where a call stands in place of a potency, no number is given. Values without a mark were called inactive. The source made the active and inactive calls. Calls follow the shape of the dose curve; as a rule, active = well fitted cell-killing curve with a large enough effect; inconclusive = small, poorly fitted or top-dose-only effect, or effect the other way; inactive = flat fitted curve, though single readings scatter.

How the values were obtained:
Assay in all cases: Primary qHTS to identify gynecologic anti-cancer compounds using libraries of approved drugs and bioactive compounds (AID 1345084); also: nearly all actives have a fitted effect of over 55% in size
C33A = settings: Gynecologic cancer cell panel viability, ATPlite luminescence, 48 h; series mostly up to 57.5 µM
Outline: (§1)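 Cell viability after 48 h drug treatment, ATPlite luminescence readout; five doses.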

CAOV3 = settings: Gynecologic cancer cell panel viability, ATPlite luminescence, 48 h; series mostly up to 57.5 µM
Outline: as §1

CASKI = settings: Gynecologic cancer cell panel viability, ATPlite luminescence, 48 h; series mostly up to 57.5 µM
Outline: as §1

Es-2 = settings: Gynecologic cancer cell panel viability, ATPlite luminescence, 48 h; series mostly up to 57.5 µM
Outline: as §1

HeLa = settings: Gynecologic cancer cell panel viability, ATPlite luminescence, 48 h; series mostly up to 57.5 µM
Outline: as §1

Hek293T = settings: Gynecologic cancer cell panel viability, ATPlite luminescence, 48 h, control line for the selectivity index; series mostly up to 57.5 µM
Outline: as §1

JEG-3 = settings: Gynecologic cancer cell panel viability, ATPlite luminescence, 48 h; series mostly up to 57.5 µM
Outline: as §1

OV90 = settings: Gynecologic cancer cell panel viability, ATPlite luminescence, 48 h; series mostly up to 57.5 µM
Outline: as §1

PA-1 = settings: Gynecologic cancer cell panel viability, ATPlite luminescence, 48 h; series mostly up to 57.5 µM
Outline: as §1

SKOV3 = settings: Gynecologic cancer cell panel viability, ATPlite luminescence, 48 h; series mostly up to 57.5 µM
Outline: as §1

Tov112D = settings: Gynecologic cancer cell panel viability, ATPlite luminescence, 48 h; series mostly up to 57.5 µM
Outline: as §1

Tov-21-G = settings: Gynecologic cancer cell panel viability, ATPlite luminescence, 48 h; series mostly up to 57.5 µM
Outline: as §1
Potency is read from the fitted curve at half-maximal effect.

Structure (SMILES)	Potency (C33A)	Potency (CAOV3)	Potency (CASKI)	Potency (Es-2)	Potency (HeLa)	Potency (Hek293T)	Potency (JEG-3)	Potency (OV90)	Potency (PA-1)	Potency (SKOV3)	Potency (Tov112D)	Potency (Tov-21-G)
CC1OC2OC(=O)C3(C)CC4C5(CO5)C5=CC(=O)OC(C)(C)C5=CC(=O)C4(C)C(C1=O)C23 (stereo unspecified)	inactive	inactive	inactive	inactive	inactive	inactive	inactive	inactive	inactive	inactive	inactive	
C=C1CC[C@@H]2[C@](C)(CO)[C@H](O)CC[C@@]2(C)[C@@H]1C/C=C1/C(=O)OCC1OC(=O)/C(=C/CO)C(O)C[C@@H]1C(=C)CC[C@@H]2[C@](C)(CO)[C@H](O)CC[C@]21C (stereo partly specified)	inactive	inactive	inactive	inactive	inactive	inactive	inactive	inactive	inactive		inactive	inactive
CC(C)(C)Oc1ccc(OCC2Cc3ccccc3CN2C(=O)c2cccc3ccccc23)cc1 (stereo unspecified)	inactive	inactive	inactive	inactive	inactive	inactive	inactive	inactive	inactive		inactive	inactive
CC(C)c1noc(C2CCN(c3ncnc(Nc4ccc(S(C)(=O)=O)cc4F)c3[N+](=O)[O-])CC2)n1	inactive	inactive	inactive	inactive	inactive	inactive	inactive	inactive	inactive		inactive	inactive
CC(C)S(=O)(=O)c1ccc2nccc(Nc3ccc4scnc4c3)c2c1	inactive	inactive	inactive	inactive	inactive	inactive	inactive	inactive	inactive	12.6 µM (active)	inactive	
CC/C=C\CC1C(=O)C=CC1(CCCCC1CCC(=O)O1)OC(C)=O (stereo unspecified)	inactive	inactive	inactive	inactive	inactive	inactive	inactive	inactive	inactive		inactive	inactive
O=C(Nc1nnc(-c2ccc3c(c2)OCCO3)o1)C1CCCCC1	inactive	inactive	inactive	inactive	inactive	inactive	inactive	inactive	inactive		inactive	inactive
CCc1cc2c(cc1CC)CC(NCC(O)c1ccc(O)c3[nH]c(=O)ccc13)C2 (stereo unspecified)	inactive	inactive	inactive	inactive	inactive	inactive	inactive	inactive	inactive		inactive	inactive
C[C@@H](NC(=O)[C@H](O)c1cc(F)cc(F)c1)C(=O)N[C@@H]1C(=O)N(C)c2ccccc2-c2ccccc21	inactive	inactive	inactive	inactive	inactive	inactive	inactive	inactive	inactive		inactive	inactive
CC(C)n1c(=O)c(C(=O)NC2CC3CCC(C2)N3C[C@@H](O)CN(C)S(C)(=O)=O)cc2ccccc21 (stereo partly specified)	inactive	inactive	inactive	inactive	inactive	inactive	inactive	inactive	inactive		inactive	inactive
C=C1CCC2C(C)(C)CCCC2(C)C1CC/C(C)=C\CO (stereo unspecified)	inactive	inactive	inactive	inactive	inactive	inactive	inactive	inactive	inactive		inactive	inactive
O=C(NS(=O)(=O)c1ccc(Br)s1)c1ccc(Cl)cc1Cl	inactive	inactive	inactive	inactive	inactive	inactive	inactive	inactive	inactive		inactive	inactive
CN(C)CCOC(C)(c1ccccc1)c1ccc(Cl)cc1 (stereo unspecified)	inactive	inactive	inactive	inactive	inactive	inactive	inactive	inactive	inactive		inactive	inactive
COc1cc(C#N)ccc1S(=O)(=O)Nc1ccc2c(c1)cc(C)c(=O)n2C	inactive	inactive	inactive	inactive	inactive	inactive	inactive	inactive	inactive		inactive	inactive
COc1ccccc1C(=O)Nc1cc2c(cc1N1CCCC1)n(C)c(=O)n2C	inactive	inactive	inactive	inactive	inactive	inactive	inactive	inactive	inactive		inactive	inactive
CCOC(=O)C1(CCOc2ccccc2)CCN(Cc2ccc(O)c(Cl)c2)CC1	inactive	inactive	inactive	inactive	inactive	inactive	inactive	inactive	inactive		inactive	inactive
COc1cc(/C=C/C(=O)NCCn2c(C(F)(F)F)cc3ccccc32)cc(OC)c1OC	inactive	inactive	inactive	inactive	inactive	inactive	inactive	inactive	inactive		inactive	inactive
OC1(CN2CCC(COc3noc4cccc(O[C@@H]5CCOC5)c34)CC2)CCOCC1	inactive	inactive	inactive	inactive	inactive	inactive	inactive	inactive	inactive		inactive	inactive

Structure (SMILES)	Potency (C33A)	Potency (CAOV3)	Potency (CASKI)	Potency (Es-2)	Potency (HeLa)	Potency (Hek293T)	Potency (JEG-3)	Potency (OV90)	Potency (PA-1)	Potency (SKOV3)	Potency (Tov112D)	Potency (Tov-21-G)
CC(C)Nc1nc(Nc2ccccc2)nc(-c2ccccc2)n1	inactive	inactive	inactive	inactive	inactive	inactive	inactive	inactive	inactive		inactive	inactive
CC(C)c1ccccc1OC(=O)NCCc1ccc2ccccc2c1	inactive	inactive	inactive	inactive	inactive	inactive	inactive	inactive	inactive		inactive	inactive
Cn1nc(C(C)(C)C)cc1C(=O)N[C@@H](Cc1cccc(Cl)c1)C(=O)NCC#N	inactive	inactive	inactive	inactive	inactive	inactive	inactive	inactive	inactive		inactive	inactive
O=C(N[C@H]1CCC[C@H](CO)C1)C1CCN(c2nc3cc(Cl)c(-c4ccc(Cl)cc4)cc3o2)CC1	inactive	inactive	inactive	inactive	inactive	inactive	inactive	inactive	inactive		inactive	inactive
O=C(O)c1ccc(N2C(=O)/C(=C/c3ccc(-c4ccc([N+](=O)[O-])cc4)o3)C=C2c2ccccc2)cc1	inactive	inactive	inactive	inactive	inactive	inactive	inactive	inactive	inactive		inactive	inactive
COc1ccc(C2(N(C)C(=O)c3ccc(NC(=O)c4ccco4)cc3)CCOCC2)cc1	inactive	inactive	inactive	inactive	inactive	inactive	inactive	inactive	inactive		inactive	inactive
CCc1ccc(-c2nc(CSCC(=O)NCCc3ccccc3)c(C)o2)cc1	inactive	inactive	inactive	inactive	inactive	inactive	inactive	inactive	inactive		inactive	inactive
C/C(=C/C=C\C=C\Cc1cnco1)[C@@H](O)C(C)(C)C(N)=O	inactive	inactive	inactive	inactive	inactive	inactive	inactive	inactive	inactive		inactive	inactive
COc1ccc(-c2c(C)nn3c(NCCN4CCOCC4)cc(C)nc23)cc1OC	inactive	inactive	inactive	inactive	inactive	inactive	inactive	inactive	inactive		inactive	inactive
Cc1cnc(-c2ccccc2C(C)C)nc1NCc1ccc(-n2ccnn2)cc1	inactive	inactive	inactive	inactive	inactive	inactive	inactive	inactive	inactive		inactive	inactive
CCOc1nc(NC(=O)Cc2cc(OC)ccc2OC)cc(N)c1C#N	inactive	inactive	inactive	inactive	inactive	inactive	inactive	inactive	inactive		inactive	inactive
O=C(Nc1ccc(Cl)cc1)C1CCCN(C(=O)c2cccc(-c3ccco3)c2)C1 (stereo unspecified)	inactive	inactive	inactive	inactive	inactive	inactive	inactive	inactive	inactive		inactive	inactive
CCOc1cccc(NC(=O)c2ccc(N3CCCC3)c(C(F)(F)F)c2)c1	inactive	inactive	inactive	inactive	inactive	inactive	inactive	inactive	inactive		inactive	inactive
CCOc1cn(-c2ccc(F)cc2C)nc1C(=O)Nc1ccc(Oc2ccnc3cc(OC)c(OC)cc23)c(F)c1	inactive	inactive	inactive	inactive	inactive	inactive	inactive	inactive	inactive		inactive	inactive
COc1ccc2c(c1O[C@H]1CCNC1)CCC2	inactive	inactive	inactive	inactive	inactive	inactive	inactive	inactive	inactive		inactive	inactive
CC(C)(N)c1ncc(-c2ccc(OC(F)(F)F)cc2)[nH]1	inactive	inactive	inactive	inactive	inactive	inactive	inactive	inactive	inactive		inactive	inactive
Cc1ccnn1-c1ccc(C(=O)N2CCN(S(=O)(=O)c3ccc(Cl)c(C(F)(F)F)c3)CC2)cc1	inactive	inactive	inactive	inactive	inactive	inactive	inactive	inactive	inactive		inactive	inactive
O=S(=O)(Cc1ccccc1)Nc1ccc(-c2ccc3c(cnn3-c3ccc(F)cc3)c2)c(C(F)(F)F)c1	inactive	inactive	inactive	inactive	inactive	inactive	inactive	inactive	inactive		inactive	inactive
